Screening results deposited in PubChem BioAssay by National Center for Advancing Translational Sciences (NCATS).
Pf growth 96h = inhibits malaria parasite growth, 96 h | P. falciparum luciferase reporter growth, 96 h | Potency, µM (titrated, usually from 28.7 µM), for the others: at the highest dose activity change, negative = inhibition, most hits filed as inhibitors | 320,000 compounds, 6.9% hits; active = well fitted inhibition curve with a large enough effect; inconclusive = small, poorly fitted or top-dose-only effect, or another doubt; inactive = no such curve, though single readings can be large or run the other way; also: potency is read from the fitted curve at half-maximal effect; % is scaled to controls: 0 for no effect and ±100 for the full control effect
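Two parasite generations (96 h, 37 C, 5% CO2) of compound exposure in infected erythrocytes (0.05% parasitemia, 2% hematocrit). Luciferase-reporter P. falciparum; decreased luminescence indicates inhibited growth, aimed at apicoplast-acting delayed death.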
Pf growth 48h = inhibits P. falciparum growth in the first generation, 48 h; P. falciparum luciferase growth in erythrocytes, 48 h; Potency, µM (series often up to 28.7 µM), inactives show top-dose activity change, negative = inhibition, most hits filed as inhibitors; 310,000 compounds, 5.9% hits; AID 504832; active = well fitted inhibition curve with a large enough effect; inconclusive = small, poorly fitted or top-dose-only effect, or another doubt; inactive = no such curve, though single readings can be large or run the other way; also: potency is read from the fitted curve at half-maximal effect; % is scaled to controls: 0 for no effect and ±100 for the full control effect
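Luciferase-expressing parasites in RBCs, 2% Hct / 0.1% parasitemia final; RPMI 1640 + 0.5% Albumax; 37 C, 5% CO2, one generation; luminescence read-out, lower signal = inhibition.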
Cycloheximide cs = counter-screen for Shiga toxin inhibitors: cycloheximide protein synthesis inhibition; max response, %; cell reporter, cycloheximide protein synthesis inhibition counterscreen; 300,000 compounds, 12% hits; AID 2314; in the data active = max response mostly above about 13%, no sharp cut-off; inactive = mostly below about 14%; also: read at 38.3 µM for the half of the compounds with a filed dose; 0% is about no effect
Shiga inhibitor = blocks Shiga toxin action in Vero cells; Vero cells, Shiga toxin protein synthesis inhibition reporter; 290,000 compounds, 9.2% hits; inhibition, % at 38.7 µM; in the data active = inhibition mostly above about 28%, no sharp cut-off; inactive = mostly below about 43%; also: 0% is about no effect
NS1 function inh = influenza NS1 inhibition. Potency, µM (top dose mostly 46.1 µM), for the others: top-dose activity, positive = more growth. 270,000 compounds, 0.4% hits; also: potency is read from the fitted curve at half-maximal effect; actives are rising curves; nearly all actives have a fitted effect of over 50% in size
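S. cerevisiae expressing influenza A NS1, grown in glucose, washed, then diluted 1:100 into pH 6.0 -URA galactose medium with 23 nl compound. Growth recovery read as OD600; NS1-free strain serves as control.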
SARS PLpro yeast-1 = SARS-CoV PLP inhibition in yeast; Potency, µM (doses to about 32.9 µM), inactives show at the highest dose activity, positive = growth rescue, actives largely listed as activators; S. cerevisiae expressing SARS-CoV PLpro, growth rescue; 330,000 compounds, 0.19% hits; also: potency is read from the fitted curve at half-maximal effect; 0% is about no effect; nearly all actives have a fitted effect of over 55% in size
SARS PLpro yeast-2 = Rescues yeast growth by inhibiting SARS-CoV PLpro; shares compounds with SARS PLpro yeast-1; yeast expressing SARS-CoV PLpro, growth phenotype rescue; calls only; 1,000 compounds, 19% hits; call rule not given here
Numbers without * were called inactive; i = inactive; ? = inconclusive; / = no result given; + = active, no number. Most compounds without a hit are left out; they make up all but 21% or so of the library. Unless noted, calls follow the shape of the full dose curve.

SMILES	Pf growth 96h	Pf growth 48h	Cycloheximide cs	Shiga inhibitor	NS1 function inh	SARS PLpro yeast-1	SARS PLpro yeast-2
CN(C)C(=O)c1ccc(NC(=O)COc2cccc(Oc3ccccc3)c2)cc1	-0.3%	50.2%	-4.3	-1.4	-2.4%	-1.8%	/
COc1ccc2c(=O)cc(C(F)(F)C(F)(F)F)oc2c1	-23.0%	3.7%	8.2	-8.7	10.0%	-0.3%	/
Cc1occc1C(=O)N/N=C/c1ccc(Cl)c([N+](=O)[O-])c1	-6.8%	7.1%	36.9*	56.4*	-11.1%	?	?
COc1cccc(/C=N/NC(=O)CSc2ccccc2C)c1O	0.0%	?	16.8	37.4*	-6.0%	22.4µM*	+
O=c1oc2c(-c3cccc(F)c3)cc(O)cc2s1	-15.3%	-32.5%	7.3	2.1	-4.1%	-11.6%	/
O=C(NS(=O)(=O)N1CCOCC1)C1=C(N2CCCC2)COC1=O	/	/	/	/	/	3.55µM*	i
COC(=O)Cc1c(C)nc2nc(-c3ccc(Cl)cc3)[nH]n2c1=O	9.5%	/	-6.0	-8.4	-0.2%	?	i
CCn1cc(CN2CCC(C(=O)Nc3cccc(-c4cccc(OC)c4)c3)CC2)c(C)n1	12.8%	?	-2.9	12.4	8.4%	?	i
COc1ccc(C2NS(=O)(=O)OCC2C)cc1 (stereo not drawn)	23.4%	30.0%	-4.0	-9.6	-11.0%	-16.7%	/
N#Cc1ccc(N2CCOCC2)nc1	11.9%	98.8%	-2.4	5.9	2.3%	0.7%	/
CCc1ccc(OC)c(S(=O)(=O)N2CCN(C(=O)c3ccco3)CC2)c1	?	-1.6%	-2.5	-7.2	6.5%	6.8%	/
CCc1ccc(OCc2nnc(SCCN3CCOCC3)n2CC)cc1	/	-28.5%	-2.8	-4.9	-13.6%	?	i
Cc1ccccc1NCC(=O)c1ccc(Br)cc1	-0.6%	32.7%	-3.6	-9.1	4.8%	3.2%	/
Nc1ccccc1N=Nc1c(S(=O)(=O)O)cc2cc(S(=O)(=O)O)cc(O)c2c1O	/	/	/	/	-7.6%	/	/
CNC(=S)NCC(O)c1ccc([N+](=O)[O-])cc1 (stereo not drawn)	23.8%	19.1%	-4.2	19.6	/	-2.0%	/
CCOC(=O)C1=C(COC(=O)/C=C/c2ccco2)NC(=O)NC1C (stereo not drawn)	53.7%	7.5%	/	/	/	?	i
O=C(Nc1ccc(Cl)c(S(=O)(=O)N2CCCCC2)c1)c1ccncc1	7.38µM*	?	/	/	/	5.01µM*	i
C/C(=N\NC(=O)c1ccc(CSc2nncn2C)cc1)c1ccc2ccccc2c1	-30.1%	-9.5%	-2.1	2.6	-4.3%	?	i
Cc1noc(C)c1C(=O)Nc1nc(-c2ccc(F)cc2)cs1	18.9%	24.8%	/	/	/	?	i
Cc1ccccc1NC(=O)/C(=C\c1cccs1)NC(=O)c1ccco1	4.0%	-19.7%	0.7	-2.6	-2.9%	?	i
O=C(N=C1SCC(=O)N1c1ccccc1)c1ccco1	72.6%	/	31.1*	47.2	8.8%	?	i
Cc1ccc(N=C2C(=S)N(c3ccc(C)cc3)C(=N)N2/N=C/c2ccc(Cl)cc2)cc1	?	-22.7%	48.3*	74.3*	6.4%	11.2µM*	+
O=C(CCNC(=O)c1ccccc1Cl)Nc1ccc(Cl)c(C(F)(F)F)c1	?	44.0%	3.9	-6.8	-17.0%	3.55µM*	i
CC(O)CC(=O)NOCc1ccccc1 (stereo not drawn)	/	/	/	/	/	?	i
CC(C)=CCC[C@](C)(O[C@@H]1O[C@H](CO)[C@@H](O)[C@H](O)[C@H]1O)[C@H]1CC[C@]2(C)[C@@H]1[C@H](O)C[C@@H]1[C@@]3(C)CC[C@H](O[C@@H]4O[C@H](CO)[C@@H](O)[C@H](O)[C@H]4O[C@@H]4O[C@H](CO)[C@@H](O)[C@H](O)[C@H]4O)C(C)(C)[C@@H]3[C@@H](O)C[C@]12C	/	/	-2.7	-4.0	/	/	/
SMILES	Pf growth 96h	Pf growth 48h	Cycloheximide cs	Shiga inhibitor	NS1 function inh	SARS PLpro yeast-1	SARS PLpro yeast-2
CC(C)CC(=O)NC(=S)N1CCN(c2ccc([N+](=O)[O-])cc2Cl)CC1	?	-27.6%	-3.2	-3.5	4.4%	?	i
Cc1ccc(C(=O)N2CCCC(N3CCN(c4ccccc4F)CC3)C2)s1 (stereo not drawn)	-13.9%	-19.3%	12.9	-12.2	2.8%	4.8%	/
CCN(C(=O)CN1C(=O)/C(=C/c2ccccc2F)SC1=S)C1CCS(=O)(=O)C1 (stereo not drawn)	?	-6.3%	-2.3	-2.6	4.6%	28.5%	/
O=C(N/N=C/c1ccccc1OC(F)F)c1cc(-c2ccncc2)nc2ccccc12	?	?	-2.7	-8.4	/	12.6µM*	+
Nn1c(Cc2ccccc2)nc2cc(Cl)ccc2c1=O	?	6.3%	-2.5	-0.6	13.6%	-7.3%	/
CCOC(=O)c1[nH]c(CSc2nnc(-c3ccc(OC)cc3)o2)c(C(=O)OCC)c1C	-0.4%	/	11.5	-6.3	4.8%	3.16µM*	i
CNC(=S)N/N=C/C1=CCC2CC1C2(C)C (stereo not drawn)	4.15µM*	5.86µM*	-5.6	-2.2	-11.3%	12.6µM*	+
COc1ccccc1N1C(=O)C=C(Sc2nc(C)cc(C)n2)C1=O	?	?	-0.5	5.8	10.5%	0.2%	/
Cc1nnc(SCC(=O)NNC(=O)C(C)C)[nH]c1=O	11.7µM*	18.0%	3.0	-2.3	5.1%	22.4µM*	i
CC1CCC(NC(=O)CN2C(=O)COc3ccc(S(=O)(=O)N4CCCC4)cc32)CC1 (stereo not drawn)	67.6%	7.0%	0.9	-12.5	-0.9%	-1.8%	/
CCC1CCC2(CC1)NNC(=S)NN2	?	/	8.6	21.5	2.9%	8.91µM*	i
COC(=O)C1=C(c2ccc(-c3ccccc3)c(F)c2)C[C@@H]2CC[C@H]1N2C(=O)NC1CC1	2.94µM*	4.65µM*	/	/	/	?	i
O=C(O)c1csc(-c2ccc(Cl)cc2)n1	56.2%	7.1%	1.7	-5.9	/	-0.1%	/
CCN(Cc1ccccc1)C(=O)c1ccc(CNS(=O)(=O)c2ccc(C)cc2)cc1	-12.7%	?	-5.0	-11.4	-13.7%	10.6%	/
Cn1c(=O)n(C)c2cc(NC(=O)CCl)ccc21	?	1.47µM*	23.4*	12.5	-7.4%	10µM*	+
CCOC(=O)N1CCN(S(=O)(=O)c2ccc(C(=O)NNc3nc4cc(C)cc(C)c4s3)cc2)CC1	?	?	-3.4	-11.9	?	7.94µM*	?
C[C@]12c3[nH]c4cc(-c5ccco5)ccc4c3CCN1C(=O)[C@@H](CC(=O)NCCCn1ccnc1)C[C@@H]2C(=O)N1CCOCC1	/	/	/	/	/	?	i
Cc1ccc(C(=O)Nc2ccon2)cc1S(=O)(=O)N1CCCCCC1	?	/	15.1	33.5	7.2%	10.5%	/
C=C(C)CSc1nc2c(c(=O)[nH]c(=O)n2C)n1CCC(C)C	146.0%	/	-6.6	-28.4	-9.1%	-7.9%	/
O=C(O)c1cccc(NCc2cccnc2)c1	40.0%	/	0.4	16.8	5.2%	6.0%	/
O=C(CNC(=O)c1ccco1)OC(C(=O)c1ccccc1)c1ccccc1 (stereo not drawn)	5.3%	3.6%	-3.9	2.2	-21.2%	?	i
